Reference: PubChem BioAssay (EPA / NIEHS)
Inconclusive results are not listed. The source made the active and inactive calls. Rule for the calls: active = hit-call score of the fitted dose curve at least 0.9, where 1 is the maximum; inconclusive = response in the unintended direction; inactive = score below 0.9.

Target: human Peroxisome Proliferator-activated Receptor alpha (PPARa), PPARA (gene 5465) (UniProt Q07869)
Assay: ATG_PPARa_TRANS: Attagene TRANS-FACTORIAL HepG2 Assay for human Peroxisome Proliferator-activated Receptor alpha (PPARa) (AID 2283001);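 for AC50: potency for gain of reporter signal over DMSO so agonist or activator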
Procedure, shortened: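 HepG2 cells transiently transfected with multiplexed GAL4-UAS reporter units and chimeric NR-Gal4 constructs were dosed for 24 h. Reporter mRNA was measured by RT-PCR with fluorescent labelling and capillary electrophoresis; gain of signal fitted against DMSO.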

Sequence of human Peroxisome Proliferator-activated Receptor alpha (PPARa), PPARA (gene 5465) (Q07869 whole entry, looked up): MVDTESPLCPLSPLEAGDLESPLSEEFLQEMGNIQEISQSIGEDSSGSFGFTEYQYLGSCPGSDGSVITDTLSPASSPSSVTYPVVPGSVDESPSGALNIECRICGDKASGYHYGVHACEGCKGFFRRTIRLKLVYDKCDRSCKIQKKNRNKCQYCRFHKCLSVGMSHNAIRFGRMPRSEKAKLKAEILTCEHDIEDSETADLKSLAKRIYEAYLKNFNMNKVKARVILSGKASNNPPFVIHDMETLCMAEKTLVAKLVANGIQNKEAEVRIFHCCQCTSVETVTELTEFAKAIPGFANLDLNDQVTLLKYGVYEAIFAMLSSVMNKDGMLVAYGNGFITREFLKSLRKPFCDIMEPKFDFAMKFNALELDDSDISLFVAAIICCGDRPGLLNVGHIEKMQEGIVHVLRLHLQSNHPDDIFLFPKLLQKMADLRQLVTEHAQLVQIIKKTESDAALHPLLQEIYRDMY

SMILES | AC50 | outcome
CCCCCCCCCCCCCC(=O)O | 27.9 µM (active) | –
COc1ccc(O)cc1 | – | inactive
CCCC(C)C=O (stereo not drawn) | – | inactive
CCCCCC(=O)OCCc1ccccc1 | – | inactive
CC(C)C[C@H]1C(=O)N2CCC[C@H]2[C@]2(O)O[C@](NC(=O)[C@@H]3C=C4c5cccc6[nH]c(Br)c(c56)C[C@H]4N(C)C3)(C(C)C)C(=O)N12 | – | inactive
CC(C)(C#N)c1cc(Cn2cncn2)cc(C(C)(C)C#N)c1 | – | inactive
NCCCCCCN | – | inactive
CCC(C)CCCC(C)(C)O (stereo not drawn) | – | inactive
C=C(C)C1CCC(C)CC1O (stereo not drawn) | – | inactive
C=C(C)C(=O)Nc1ccc(Cl)c(Cl)c1 | – | inactive
C=C(C)C(=O)O | – | inactive
O=C1CCc2ccccc2O1 | – | inactive
O=C1O[C@@H]2[C@@H](O)[C@H](O)O[C@@H]2[C@H]1O | – | inactive
Nc1nc2ccc([N+](=O)[O-])cc2s1 | – | inactive
O=C(O)CCSCCC(=O)O | – | inactive
O=C(O)c1cccc(C(F)(F)F)c1 | – | inactive
CCCCc1ccc(N)cc1 | 38.7 µM (active) | –
NC(N)=NC(=O)c1nc(Cl)c(N)nc1N | – | inactive
CCc1ccc(C=O)cc1 | – | inactive
c1ccc(CCCc2ccccn2)cc1 | – | inactive
CCCCCCCCCCCCCCCC(=O)O | 26.5 µM (active) | –
Cc1ccc(C(C)C)cc1O | – | inactive
CC(C)=CCCC(C)CC=O (stereo not drawn) | – | inactive
CCCc1ccccc1O | – | inactive
O=C(O)CCCCCCCC(=O)O | – | inactive
CC(CN1c2ccccc2Sc2ccccc21)N(C)C (stereo not drawn) | – | inactive
CC(C)=CCCC(C)=CCCC(C)=CCO | – | inactive
CC(C)=CCC[C@H](C)CC=O | – | inactive
